Source: PubChem BioAssay
KLK7 zymogen act: activators of human kallikrein-7 zymogen. P49862. purified proKLK7, EDANS-DABCYL substrate fluorescence; 100% is mature enzyme control, 0% vehicle. activation, % at 7 µM. 370,000 compounds, 0.9% hits. AID 652039;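 active means activation above the mean of all tested compounds plus 3 SD, computed per campaign excluding outliers beyond control limits, cut at about 13% in these data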
Target sequence (P49862 whole entry, looked up): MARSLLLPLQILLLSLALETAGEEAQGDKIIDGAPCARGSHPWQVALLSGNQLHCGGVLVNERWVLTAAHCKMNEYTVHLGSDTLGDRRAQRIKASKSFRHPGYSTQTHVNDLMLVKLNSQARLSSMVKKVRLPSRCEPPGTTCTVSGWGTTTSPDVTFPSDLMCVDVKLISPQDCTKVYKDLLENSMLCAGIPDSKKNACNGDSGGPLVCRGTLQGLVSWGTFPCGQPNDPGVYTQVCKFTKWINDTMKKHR
bovine MsrA act: activates bovine MsrA enzyme | AID 602163 | 360,000 compounds, 0.3% hits | purified bovine MsrA, absorbance read-out | activation, % at 10.6 µM; in the data active means activation above about 7.5%;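 further: 0% = vehicle and 100% = reference activator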
SMARCA2 activ: increases SMARCA2 function in MMTV reporter cells; MG213 cells, MMTV-luciferase reporter, dexamethasone, overnight; activation, % at 9.1 µM; 370,000 compounds, 1% hits; in the data active means activation above about 7.8%;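 further: 0% = vehicle wells and 100% = reference activator wells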
MsrA inh: inhibitors of bovine MsrA | AID 651718 | purified bovine MsrA, absorbance read-out | inhibition, % at 15.5 µM | 360,000 compounds, 0.75% hits;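 further: 0% = vehicle wells with enzyme and 100% = reference inhibitor wells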
MsrA conf: bovine MsrA inhibition, confirmed; shares compounds with MsrA inh; purified bovine MsrA, absorbance read-out; inhibition, % at 15.5 µM; 2,300 compounds, 41% hits; AID 651822;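 further: coupled to thioredoxin reductase with NADPH and selenocystamine and DMSO as substrate; 0% = vehicle only and 100% = full effect of reference inhibitor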
Starred values were filed as active, the others as inactive; . = no result shown. Most compounds without a hit are left out; they make up all but 2.8% or so of the library. Unless noted, no stated cut-off is given here; in the data, active means inhibition above about 4.5%; inactive means the rest.

SMILES	KLK7 zymogen act	bovine MsrA act	SMARCA2 activ	MsrA inh	MsrA conf
COC(=O)/C=C1\S/C(=N/NC(=O)c2ccccc2)NC1=O	1	0	-1	4	.
CC(C)(C)c1ccc(-c2nnc(SCC(=O)c3ccc([N+](=O)[O-])cc3)n2-c2ccc(Cl)cc2)cc1	1	.	1	.	.
CNc1ncnc(Sc2nc(N)nc3nc[nH]c23)c1[N+](=O)[O-]	1	-10	-2	5.3*	5.5*
CCc1ccc(S(=O)(=O)/N=C2\C=C(Nc3ccc(C(=O)O)cc3)C(=O)c3ccccc32)cc1	0	-7	-5	64*	69*
CC(c1nccs1)N(C)c1nc2nonc2nc1NC1CC1 (configuration not stated)	1	-2	-3	4	.
O=C(Nc1ccc2c(c1)OCO2)c1c(Cl)nc2sccn12	-1	1	5	10*	3
COCCCNC(=O)C[C@@H]1C(=O)N2CCCC3=C2[C@@]1(C(=O)OC)CCCC3	0	.	0	.	.
CC1(C)C2CCC(CN=C(N)CSS(=O)(=O)O)C1C2 (configuration not stated)	0	-9	1	21*	8.8*
CCN(CC)S(=O)(=O)c1ccc(N/N=C/c2cccnc2)nc1	0	-5	3	5.8*	4.7*
O=C(CSc1nnc(-c2ccc(Cl)cc2)n1-c1ccccc1)NN=Cc1c[nH]c2ccccc12	0	.	-5	.	.
COCc1cc(C)n(CC(=O)N/N=C/c2ccc(-c3ccc(Cl)c(C(=O)O)c3)o2)c(=O)c1C#N	0	-6	-2	9.1*	9.7*
C/C(=N/NC(=O)C(=O)N/N=C(/C)c1ccccc1)c1ccccc1	0	.	0	0	.
O=C1CC(C(=O)O)S/C(=N\N=C\c2ccc(Br)cc2)N1 (configuration not stated)	1	-16	-4	4.9*	3
N#Cc1c(N2CCCC2)ccc(Br)c1Cl	0	-11	-3	6.0*	9.0*
CCCS(=O)(=O)c1c(S(=O)(=O)CCC)c2c(N)cccn2c1C(=O)OC	-2	-13	-5	5.2*	1
CN1C(=O)N(CC(=O)c2ccc3c(c2)OCO3)C(=O)C12CCCCC2	0	-6	-1	2	.
N#C/C(=C\c1cccs1)c1nc2ccccc2[nH]1	-2	-7	1	1	.
CN(C)/C=C1/N=C(c2ccccc2)OC1=O	1	-15	3	7.3*	6.9*
CC/C(=N\Nc1ccc([N+](=O)[O-])cc1[N+](=O)[O-])c1ccc(O)cc1	0	-2	-2	6.7*	1
O=C(CC[C@H]1O[C@@H](n2ccc(=O)[nH]c2=O)[C@H](O)[C@@H]1O)N[C@H](Cc1ccccc1)C(=O)NCC1CCCCC1	0	0	-5	-1	.
O=C1N/C(=N/N=C/c2ccc(O)cc2)SC1Cc1ccccc1 (configuration not stated)	-2	-6	3	2	.
Oc1ccc(/C=N/Nc2ncnc3nc[nH]c23)cc1	-3	-6	5	6.9*	5.6*
CCN1CCN(C2=C(NS(=O)(=O)c3ccccc3)C(=O)c3ccccc3C2=O)CC1	0	7	0	0	.
CSc1ccc(/C=C(/NC(=O)c2ccco2)C(=O)NCc2ccco2)cc1	-3	-8	-3	6.3*	3
O=C(N/N=C/C(Cl)=C/c1ccc([N+](=O)[O-])cc1)C(=O)Nc1cccc(C(=O)O)c1	1	-5	1	9.2*	5.3*
SMILES	KLK7 zymogen act	bovine MsrA act	SMARCA2 activ	MsrA inh	MsrA conf
COc1ccc(/C=C/C2=NNC(=O)CC2)cc1	0	-6	1	5.5*	4.7*
COc1ccc(/C=C/C(=O)O/N=C(\N)c2ccccn2)cc1OC	1	-2	8	4.8*	4
CC(C)=CCC/C(C)=C/CN1CC(=O)N2[C@H](C[C@@]3(n4ccc5ccccc54)c4ccccc4N(S(=O)(=O)c4ccccc4)[C@@H]23)C1=O	0	.	1	.	.
Cc1ccc(S(=O)(=O)N2CCC(C(=O)OCC(=O)N3CCCC3=O)CC2)cc1C	1	2	-3	1	.
Cc1ccc(S(=O)(=O)/N=C2\C=C(Nc3cccc(C(=O)O)c3)C(=O)c3ccccc32)cc1	0	-1	1	42*	20*
COc1cc(/C=N/NC(=O)c2c(C)nnn2-c2nonc2N)ccc1O	0	-11	1	5.0*	4
O=C(NC1CCCC1)C1C(c2ccc(C(F)(F)F)cc2)=Nc2ccccc2N1C(=O)c1ccco1 (configuration not stated)	0	.	3	-1	.
COC(=O)CSC1=C(C#N)C(=O)NC2(CCCCC2)S1	0	-17	-4	5.7*	4
O=C(N=Nc1c(O)[nH]c2ccccc12)c1ccc(CN2CCOCC2)cc1	0	2	-3	6.1*	3
CCCCn1cnc2c(Sc3c([N+](=O)[O-])ncn3C)nc(N)nc21	0	-2	0	5.2*	4
CC1=C(C(=O)N2CCCCCC2)CC(CC(=O)NCCc2ccccn2)C(=O)N1Cc1ccc(C(C)(C)C)cc1 (configuration not stated)	0	-2	-3	0	.
Cc1cccc(C)c1NC(=O)[C@H]1CC(=O)O[C@@H]1c1ccccc1	0	.	-5	.	.
Cc1ncc(CO)c(/C=N/Nc2cccc(Cl)n2)c1O	-99	2	0	9.4*	3
O=S1(=O)c2c(cccc2N2CC[C@@H](O)C2)OCCCN1C1CC1	0	.	-2	.	.
Cn1ccnc1SCC(=O)c1ccc(OC(F)F)cc1	-1	3	3	1	.
C=CCn1c(=O)c(C(=O)Nc2ccccc2C(=O)OCC)c(O)c2ccccc21	0	-11	2	-1	.
C[C@H]1c2cccc(O)c2C(O)=C2C(=O)C3(O)C(O)=C(C(N)=O)C(=O)[C@@H](N(C)C)[C@@H]3[C@@H](O)[C@@H]21 (some centres not stated)	-5	-4	-8	4.9*	3
Cc1cc(N/N=C/c2ccc(O)cc2)nc(NS(=O)(=O)c2ccccc2)n1	0	-5	-4	4.9*	5.3*
Cc1cc(O)c2c(-c3ccccc3)cc(=O)oc2c1	0	4	-2	8.5*	2
CC(C)(C)OC(=O)N1CCc2onc(-c3ccccc3[N+](=O)[O-])c2C1=O	-1	.	-5	0	.
Cc1ccc2c(c1)N(CCCC(=O)NCc1cccs1)C(=O)CO2	-1	.	-2	.	.
Oc1ccccc1-c1cnc2cccnn12	8	-2	1	1	.
Cc1c(O)ccc2c(-c3ccccc3)cc(=O)oc12	-7	-6	-3	41*	35*
CCCC1(CCC)NC(=O)N(CC(=O)Nc2ccc(Cl)c(S(=O)(=O)N3CCOCC3)c2)C1=O	0	-3	-8	2	.
CCCc1cc(Nc2c(C)n(C)n(-c3ccccc3)c2=O)n2c(nc3ccccc32)c1C#N	1	0	-2	0	.
SMILES	KLK7 zymogen act	bovine MsrA act	SMARCA2 activ	MsrA inh	MsrA conf
CCOC(=O)C1CCCN(C(=O)c2cc3c(=O)n4ccccc4nc3s2)C1 (configuration not stated)	9	-1	-2	1	.
Cn1c(=O)c2c(SCc3ccccn3)nc(CC(C)(C)C)nc2n(C)c1=O	0	-1	-2	0	.
COc1ccc(NC(=O)CC23CC4CC(CC(Br)(C4)C2)C3)c(OC)c1	0	-4	-3	1	.
CCCCSc1nc2sc3c(c2c(=O)n1-c1ccccc1)CCN(C)C3	-8	-4	-4	5.4*	2
COc1ccccc1Cc1c(-c2cccc(Cl)c2)nc2ccc(Cl)cn12	0	-3	3	0	.
COc1ccc(-c2cc(=O)oc3cc(O)ccc23)cc1	-26	-8	2	2	.
